Data: PubChem BioAssay (NCATS)
Values joined by “and” are separate entries in the source; they are usually repeats but may differ in a detail not shown here. Equal values may be shown once. Records with an inconclusive call do not appear. A number with no mark means an inactive call. Calls come from the whole dose curve; as a rule, active = well fitted activation curve with a large enough effect in the signal ratio; inconclusive = small, poorly fitted or top-dose-only effect, or a change in a side signal; inactive = flat fitted curve, though single readings scatter; the % refers to the signal ratio.

Assay: qHTS assay for small molecule activators of the nuclear factor-kappa B (NF-kB) signaling pathway (AID 651749); note: series mostly up to about 77 µM; % of control where 0% means no effect
Conditions: NF-kB-bla ME-180 cells, beta-lactamase FRET ratio, 16 h; active compounds read high
In short: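 Stably transfected ME-180 line; NF-kB response element upstream of beta-lactamase. Treatment: compound or DMSO, 16 hr. Detection: fluorescent FRET substrate.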

SMILES | activation
CC(C)(Oc1ccc(C2CC2(Cl)Cl)cc1)C(=O)O (centres undefined) | 1.65%
Cc1ccc(-c2cc(C(F)(F)F)nn2-c2ccc(S(N)(=O)=O)cc2)cc1 | -1.1%
CC(C)Cc1ccc(C(C)C(=O)O)cc1 (centres undefined) | -1.23%
O=c1c(-c2ccc(O)cc2)coc2cc(O)cc(O)c12 | 3.3% and 4.88%
N[C@@H](Cc1c[nH]c2ccc(O)cc12)C(=O)O | 0.166%
Clc1ccc(C(c2ccccc2Cl)C(Cl)Cl)cc1 (centres undefined) | 2.3%
COc1ccc2[nH]cc(CCNC(C)=O)c2c1 | -0.27% and 0.655% and 0.179%
Cn1c(=O)c2[nH]cnc2n(C)c1=O | 0.41%
COc1cc2c(c(OC)c1OC)-c1ccc(OC)c(=O)cc1[C@@H](NC(C)=O)CC2 | 2.95% and 1.58% and 1.39%
Nc1ccn([C@H]2CC[C@@H](CO)O2)c(=O)n1 | -0.557% and 0.274%
C[C@](N)(Cc1ccc(O)c(O)c1)C(=O)O | 0.934%
Cn1cnc2c1c(=O)[nH]c(=O)n2C | -2.65%
Cc1cn([C@H]2C[C@H](N=[N+]=[N-])[C@@H](CO)O2)c(=O)[nH]c1=O | 0.977% and -0.0662%
CCC1(c2ccccc2)C(=O)NCNC1=O | 0.499% and -0.837%
